From PubChem
In the library only some 2.4% were active in any assay of this set; here they are far more common.
CendR NRP1 mod – NRP-1/CendR interaction modulation; FAM-RPARPAR peptide binding to NRP-1, fluorescence polarization; inhibition, % at 25 µM; actives 0.85% (n = 360,000);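 active means inhibition or corrected inhibition above about 18%, plus a signal ratio from 0.5 to 1.5, limit read from the data, passing the limit was not always enough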
Target sequence (O14786 whole entry, looked up): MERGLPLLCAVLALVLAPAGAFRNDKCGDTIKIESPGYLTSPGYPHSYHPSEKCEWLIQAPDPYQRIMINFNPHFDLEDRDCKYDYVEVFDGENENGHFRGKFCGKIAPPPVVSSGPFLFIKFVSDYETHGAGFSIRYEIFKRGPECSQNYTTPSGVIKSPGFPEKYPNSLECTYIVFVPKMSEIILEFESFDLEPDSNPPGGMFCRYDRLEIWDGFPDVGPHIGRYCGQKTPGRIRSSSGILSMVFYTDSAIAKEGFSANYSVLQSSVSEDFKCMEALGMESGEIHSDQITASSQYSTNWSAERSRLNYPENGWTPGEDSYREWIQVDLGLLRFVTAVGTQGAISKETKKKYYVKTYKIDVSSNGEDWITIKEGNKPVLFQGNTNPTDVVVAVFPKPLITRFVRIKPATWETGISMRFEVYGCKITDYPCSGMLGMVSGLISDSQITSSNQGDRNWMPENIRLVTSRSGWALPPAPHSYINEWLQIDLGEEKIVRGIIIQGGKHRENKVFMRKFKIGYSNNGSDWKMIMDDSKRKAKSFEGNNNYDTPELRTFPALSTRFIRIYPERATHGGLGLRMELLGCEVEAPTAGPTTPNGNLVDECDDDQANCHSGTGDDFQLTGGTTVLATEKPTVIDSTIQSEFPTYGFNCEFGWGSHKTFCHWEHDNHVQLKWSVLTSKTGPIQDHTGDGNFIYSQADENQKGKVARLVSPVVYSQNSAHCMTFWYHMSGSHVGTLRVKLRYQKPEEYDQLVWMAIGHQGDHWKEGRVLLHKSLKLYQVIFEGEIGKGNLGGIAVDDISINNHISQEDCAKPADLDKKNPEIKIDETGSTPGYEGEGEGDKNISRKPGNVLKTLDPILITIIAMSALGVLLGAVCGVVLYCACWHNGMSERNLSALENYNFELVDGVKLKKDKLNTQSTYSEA
APOBEC3G inh – blocks human APOBEC3G single-stranded DNA deamination | Q9HC16 | recombinant A3G, ssDNA deamination FAM/TAMRA fluorescence | inhibition, % at 20 µM | actives 0.28% (n = 330,000) | AID 493012;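 active means inhibition of at least 40% at 20 µM, with no more than 30% in the related APOBEC3A deaminase screen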;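 further: plate controls were DMSO wells with A3G for no effect and wells lacking A3G enzyme for full effect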
ADAM10 inh – inhibits human ADAM10; recombinant ADAM10, EDANS/DABCYL FRET peptide cleavage, 3 h; inhibition, % at 7 µM; actives 0.62% (n = 370,000); AID 720582;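 active means inhibition above a per-campaign cutoff equal to the mean of compounds falling between control-based bounds plus 3 SD, cut at about 20% in these data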;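 further: 0% = DMSO wells while the 100% control is not disclosed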
ADAM17 inh – inhibitors of human ADAM17 | P78536 | recombinant ADAM17, EDANS/DABCYL FRET peptide cleavage | inhibition, % at 6.95 µM | actives 0.83% (n = 370,000);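 active means inhibition above the mean of compounds lying between control limits plus 3 SD, set per campaign, cut at about 8.5% in these data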;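 further: 0% = DMSO-only wells as the low control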
A3A deaminase – blocks human APOBEC3A ssDNA deamination. recombinant A3A, FAM/TAMRA ssDNA deamination fluorescence. inhibition, % at 20 µM. P31941. actives 0.41% (n = 330,000);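 active means at least 40% inhibition at 20 µM here, with at most 30% in a related deaminase screen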;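 further: plate controls were A3A with DMSO for no effect and wells lacking A3A enzyme for full effect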
ADAM10 counter – inhibits human ADAM10 in ADAM17 exosite counter-screen | shares compounds with ADAM17 inh | recombinant ADAM10, EDANS/DABCYL FRET peptide cleavage, 3 h | inhibition, % at 6.95 µM | actives 47% (n = 2,900) | AID 743256;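 active means mean inhibition over the triplicate runs exceeds the activity threshold set in the earlier primary screen, cut at about 20% in these data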;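 further: 0% = DMSO wells and 100% = marimastat wells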
ADAM17 confirm – confirmation of inhibitors of human ADAM17; shares compounds with ADAM17 inh; recombinant ADAM17, EDANS/DABCYL QFRET peptide cleavage; inhibition, % at 6.95 µM; actives 65% (n = 2,900); AID 743257;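 active means mean inhibition across replicates above the hit cutoff set in the primary screen, cut at about 8.5% in these data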;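 further: 0% = DMSO wells and 100% = marimastat wells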
Active calls of the source: *; nt = not tested or not shown.

SMILES	CendR NRP1 mod	APOBEC3G inh	ADAM10 inh	ADAM17 inh	A3A deaminase	ADAM10 counter	ADAM17 confirm
CCC(CC)C(=O)Nc1c2c(nn1-c1ccc(OC)cc1)CS(=O)C2 (centres undefined)	-2	-4	8	8.7*	0	19	8
O=C(c1ccc(S(=O)(=O)c2cccc(Cl)c2)c([N+](=O)[O-])c1)N1CCN(Cc2ccccc2)CC1	-11	2	10	10*	1	25*	17*
O=C(Nc1cccc(Cl)c1)c1ccc(F)c(S(=O)(=O)NCc2ccc3c(c2)OCO3)c1	-2	-4	18	8.7*	1	24*	13*
COc1cccc(/C=C2\CC3(OC(=O)c4ccc(F)cc4)CCCN2C3)c1 (centres undefined)	nt	nt	2	2	nt	nt	nt
CCC(C#Cc1ccccc1)NCc1ccc(OC)cc1OC (centres undefined)	nt	nt	10	2	nt	nt	nt
COc1ccc(C(=O)N2CCN(Cc3ccccc3)CC2)cc1[N+](=O)[O-]	10	-8	6	0	-5	nt	nt
CCCCN1CC(COCc2ccccc2)Oc2cccc(NCc3cc(OC)c(OC)c(OC)c3)c2S1(=O)=O (centres undefined)	nt	nt	-3	0	nt	nt	nt
C=CCN1[C@H](C)COc2cc(F)ccc2S1(=O)=O	nt	nt	6	-3	nt	nt	nt
CN1CCO/C1=C(\C(Cl)=C(Cl)Cl)[N+](=O)[O-]	6	-6	-1	2	-4	nt	nt
O=C(O)Cc1csc2ccccc12	12	-2	9	10.0*	7	-9	-4
O=C(O)COc1cccc(/C=C2/SC(=S)N(Cc3ccccc3)C2=O)c1	-33	-3	0	8	1	nt	nt
C/C(=N\NC(=O)c1c(Br)c(C)nn1C)c1ccc(NC(=O)C(C)Oc2ccc(Cl)cc2C)cc1 (centres undefined)	5	-10	16	9.1*	-2	17	4
CNC(=O)C1CC(=O)N/C(=N/N=C(\C)c2cccs2)S1 (centres undefined)	-4	0	8	10*	2	18	14*
C=CC[C@@H](CC(=O)NCCO)C(=O)N[C@H](COC(=O)[C@@H](CC=C)Cc1ccc(F)cc1)Cc1c[nH]c2ccccc12	1	-5	-13	2	-6	nt	nt
COC(=O)c1ccc(Cl)c(NC(=O)CN(c2ccc(OC)c(OC)c2)S(C)(=O)=O)c1	-4	3	-6	-2	-1	nt	nt
O=C(CN1CCN(Cc2ccccc2)CC1)Nc1cccc(S(=O)(=O)N2CCCCCC2)c1	5	-3	14	8.9*	-2	22*	11*
CC(=O)Oc1cccc(NC(=O)c2cccc(C(=O)Nc3cccc(OC(C)=O)c3)c2)c1	6	-2	1	-1	-5	nt	nt
CCCCNS(=O)(=O)c1ccc(NC(=O)C(Sc2ccccc2)c2ccccc2)cc1 (centres undefined)	9	nt	38*	17*	nt	46*	27*
O=C(COC(=O)CCc1ccc(S(=O)(=O)N2CCCCC2)cc1)Nc1cccc2ccccc12	1	-2	18	13*	5	26*	12*
C#CCN(C[C@@H]1[C@@H](OC(=O)Nc2cccs2)[C@@H](OC(=O)Nc2cccs2)Cn2c(=O)n(CCCCCC)c(=O)n21)S(=O)(=O)c1ccc(C)cc1	-10	nt	18	11*	nt	20	10*
O=C(Nc1ccc(Nc2ccccc2)cc1)c1ccc(Cl)c([N+](=O)[O-])c1	9	-4	17	8.6*	-1	28*	18*
COC(=O)[C@]12C[C@H](CC(=O)NCCCCc3ccccc3)C(=O)N(CCC3=CCCCC3)C1=C[C@H](C(C)(C)C)O[C@@H]2C	nt	nt	-9	-4	nt	nt	nt
Nn1c(SCC(=O)Nc2cccc3ccccc23)nnc1-c1cc(-c2ccccc2)n[nH]1	nt	nt	-6	-1	nt	nt	nt
CCN(C[C@H]1N[C@@](C)(C(=O)OC)[C@H]2C(=O)N(Cc3ccccc3)C(=O)[C@@H]12)S(=O)(=O)c1ccc(C(C)(C)C)cc1	-7	-7	15	9.4*	-4	21*	13*
CC(C)(C)c1ccc(OCCC(=O)OCC(=O)NC(=O)NC2CCCC2)cc1	7	-1	19	17*	3	28*	13*
SMILES	CendR NRP1 mod	APOBEC3G inh	ADAM10 inh	ADAM17 inh	A3A deaminase	ADAM10 counter	ADAM17 confirm
COCC1CCN(C(=O)c2cc(COc3ccccc3SC)on2)C1 (centres undefined)	-4	-8	-2	0	-2	nt	nt
COc1ccc(NC(=O)/C=C/c2cc(Br)ccc2OC)cc1	-10	4	19	4	-2	nt	nt
Cc1ccc(-n2c(SCc3nc4ccccc4[nH]3)nnc2-c2ccccn2)cc1	nt	nt	-8	2	nt	nt	nt
CCCC(=O)NC(c1ccccc1OC)c1ccc2cccnc2c1O (centres undefined)	-11	-8	nt	nt	0	nt	nt
CCOc1cc2c3c(c1)C1(C(=O)N3C(C)(C)C=C2C)C(C#N)=C(N)Oc2cc(O)ccc21 (centres undefined)	18	-4	5	9.0*	-1	9	12*
Cc1ccc(O)c(C(=O)CC(=O)c2ccc(Cl)cc2)c1	3	nt	-21	-8	nt	nt	nt
CS(=O)(=O)N1CCN(c2ccc(NC(=O)C(c3ccccc3)c3ccccc3)cc2)CC1	20	-6	17	13*	3	6	3
OC[C@@H]1CC[C@@H]2O[C@H](CCc3ccc(-c4ccc(F)cc4)cc3)[C@@H](n3cc(C4CC4)nn3)C[C@@H]2O1	nt	nt	2	4	nt	nt	nt
CCc1ccc(NS(=O)(=O)c2ccc3[nH]cc(C(=O)N4CCc5ccccc54)c(=O)c3c2)cc1	7	3	12	10*	11	14	11*
CCN(C)C(=O)CN1C(=O)C2CCCCN2C(=O)c2ccccc21 (centres undefined)	nt	nt	-15	3	nt	nt	nt
CC1(C)Cc2c(c(=S)nc(-c3ccccc3)n2CCN2CCOCC2)CO1	-10	-1	2	8.7*	2	3	6
Nc1cc(S(=O)(=O)N2CCCCC2)ccc1Oc1ccc(Cl)cc1	6	-8	20	8.8*	-1	17	11*
Cn1cccc1/C=C1\SC(=S)N(NC(=O)c2ccc(F)cc2)C1=O	-80	1	15	13*	1	8	4
Cc1noc(C)c1C(=O)OCC(=O)Nc1ccccc1Oc1ccccc1	3	-3	12	8.7*	6	6	11*
O=C(O)COc1ccccc1C=NNC(=O)Cc1cc(=O)[nH][nH]1	nt	nt	-7	2	nt	nt	nt
O=C(NCc1cccc(C(F)(F)F)c1)c1cccc(S(=O)(=O)NCc2ccccc2)c1	3	-4	18	12*	2	24*	11*
Cc1cc(SCC(=O)c2ccc(O)c(O)c2)n2nc(C)c(-c3ccccc3)c2n1	-52	-4	18	9.9*	-1	14	14*
CCn1c2c(c3cc(Br)ccc31)CCC/C2=N\O	0	-2	16	9.5*	5	0	6
